Here are results for nine molecules from PubChem BioAssay (Tox21).

Test [1] has as its target Nuclear receptor subfamily 1 group I member 3 (Homo sapiens) (UniProt Q14994). The test can be described thus: qHTS assay to identify small molecule antagonists of the constitutive androstane receptor (CAR) signaling pathway (AID 1224838).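 Note: HepG2 cells stably expressing hCAR with CYP2B6 luciferase reporter stimulated by CITCO; nearly all actives have a fitted effect of over 40% in size.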 Summed up: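 Read-out: ONE-Glo luciferase luminescence after 30 min at room temperature. HepG2-CYP2B6-hCAR double-stable cells, compounds in 15-point titration plus 50 nM CITCO final, 24 h at 37 C/5% CO2.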

The target is the same in test [2]. Kind of test: qHTS assay to identify small molecule agonists of the constitutive androstane receptor (CAR) signaling pathway (AID 1224839).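 For activation: HepG2 cells stably carrying human CAR and a CYP2B6 luciferase reporter.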 Note: nearly all actives have a fitted effect of over 15% in size. Note: potency is the fitted concentration of half-maximal effect. Summed up:
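Cells were plated and incubated 4 hrs, then dosed with compounds at 15 concentrations. PK11195 was added to 0.75 uM final. After 24 hrs at 37 C, luciferase luminescence was measured.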
On the technique in general: Quantitative high-throughput screening tests each substance at several concentrations.

Test [3] is described as follows: qHTS assay to identify small molecule antagonists of the estrogen related receptor signaling pathway with the pleiotropic PPARgamma coactivator (PGC) from Tox21 10K library - cell viability counter screen (AID 1224840; active = well fitted cell-killing curve with a large enough effect in the repeat runs, not every such curve was filed as active; note: nearly all actives have a fitted effect of over 40% in size). Summed up:
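Fluorescence read-out of CellTiter-Fluor viability reagent, added after cells had been exposed to compound in DMSO for 17.5 h at 37 C; 30 min development at 37 C/5% CO2. Cells: PGC/ERR line, 2,000/well.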

In test [4] the target is Thyrotropin receptor (Homo sapiens) (UniProt P16473). Kind of test: qHTS assay to identify small molecule agonists of the thyroid stimulating hormone receptor (TSHR) signaling pathway (AID 1224843; calls by dose curve; note: nearly all actives have a fitted effect of over 45% in size). The method in brief: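 Compounds are titrated over 15 concentrations, in triplicate, onto TSHR-HEK293 cells seeded at 800/well. Plates sit 30 min at room temperature before cAMP-d2 and anti-cAMP cryptate are added; signal is read after a further hour.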

Test [5] is described as follows: qHTS assay to identify small molecule agonists of the hypoxia (HIF-1) signaling pathway - cell viability counter screen (AID 1224844; calls by dose curve; note: nearly all actives have a fitted effect of over 50% in size). Summed up:
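CellTiter-Glo luminescence read-out, 30 min RT, taken in the same wells as the beta-lactamase HRE reporter assay; HRE-bla ME-180 cells, 0.5% dialyzed FBS, 17 hr compound treatment at 37C, 5% CO2.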

The nature of test [6]: qHTS assay to identify small molecule agonists of H2AX (AID 1224845; active = well fitted activation curve with a large enough effect in the signal ratio in the repeat runs, not every such curve was filed as active; the % refers to the signal ratio). Summed up:
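Wild-type CHO-K1 cells plated overnight, then exposed 3 hr at 37C to compounds at 15 concentrations (0.76% DMSO). Lysed, then HTRF anti-pH2AX(S139)-cryptate/anti-H2AX-d2 detection after 24 hr at room temperature; emissions 665 and 620 nm.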

Test [7] in a line: qHTS assay to identify small molecule agonists of the hypoxia (HIF-1) signaling pathway (AID 1224846; active = well fitted activation curve with a large enough effect in the signal ratio in the repeat runs, not every such curve was filed as active; the % refers to the signal ratio). Summed up: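 Beta-lactamase FRET read-out (CCF4-AM substrate) from ME-180 cells carrying an HRE-driven bla reporter, after 17 hrs compound exposure at 37C/5% CO2. Cells were seeded at 2,000 per well in 0.5% dialyzed FBS medium and preincubated 5 hrs.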
Test [8] in a line: qHTS assay to identify small molecule agonists of H2AX - cell viability counter screen (AID 1224847; calls by dose curve; note: top concentration of the series differs between compounds; nearly all actives have a fitted effect of over 30% in size). The method in brief: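 Cytotoxicity counter screen in wild-type CHO-K1 cells: a 3 hr compound treatment at 37C across 15 concentrations, followed by CellTiter-Glo luminescence to gauge viable cells.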
Test [9] in a line: qHTS RealTime-Glo MT Cell Viability Assay in HepG2 cells - 24 hour (AID 1224867). Note: nearly all actives have a fitted effect of over 50% in size. The method in brief:
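Tox21 10K library screened in qHTS format on HepG2 cells carrying RealTime-Glo reagents. Compounds were added after a 5 h preincubation, and the luminescent signal from continuous culture was measured repeatedly during 40 h treatment.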

The nature of test [10]: qHTS RealTime-Glo MT Cell Viability Assay in HEK293 cells - 32 hour (AID 1224868). Note: top concentration of the series differs between compounds; nearly all actives have a fitted effect of over 50% in size. Summed up: (§1)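 Luminescence generated by NanoLuc from substrate produced by living HEK293 cells served as the viability signal. Each value reflects the reading at its stated time point during continuous 40 h compound exposure at 37 C.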
The nature of test [11]: A CellTox Green Cytotoxicity Assay to monitor cytotoxicity in HEK293 cells - 0 hour (AID 1224869). Note: nearly all actives have a fitted effect of over 50% in size. Summed up:
(§2)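 Read-out: fluorescence of a cell-impermeant cyanine dye staining DNA of dead cells, proportional to cytotoxicity. HEK293, 600 cells/well with reagent, compound (23 nL DMSO) added after 5 h; reads at 0, 8, 16, 24, 32, 40 h.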

The nature of test [12]: qHTS RealTime-Glo MT Cell Viability Assay in HepG2 cells - 40 hour (AID 1224870). Note: nearly all actives have a fitted effect of over 50% in size. The method in brief: (§3)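 HepG2 cells mixed with RealTime-Glo MT reagents (NanoLuc plus cell-permeant prosubstrate) were seeded at 600 cells/well, incubated 5 h at 37 C/5% CO2, then pinned with compounds in DMSO; nonlytic luminescence tracked viability during 40 h treatment.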
Test [13] is described as follows: A CellTox Green Cytotoxicity Assay to monitor cytotoxicity in HEK293 cells - 40 hour (AID 1224871). Note: nearly all actives have a fitted effect of over 45% in size. Note: potency is the fitted concentration of half-maximal effect. Summed up:
as §2

Test [14] in a line: qHTS RealTime-Glo MT Cell Viability Assay in HEK293 cells - 16 hour (AID 1224872). The method in brief: as §1
Test [15] is described as follows: qHTS RealTime-Glo MT Cell Viability Assay in HepG2 cells - 8 hour (AID 1224873). Note: nearly all actives have a fitted effect of over 55% in size. The method in brief:
as §3

Test [16] can be described thus: qHTS assay to identify small molecule antagonists of the estrogen related receptor signaling pathway with the pleiotropic PPARgamma coactivator (PGC) from Tox21 10K library (AID 1224841; call rule not given here). Summed up:
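Luminescence read-out (One-Glo luciferase reagent, 30 min at room temperature) from PGC/ERR cells exposed to DMSO-dissolved test compounds for 18 h at 37 C; cells, 2,000 per well, had been preincubated 6 h before compound transfer.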

A short description of test [17]: qHTS assay to identify small molecule agonists of the estrogen related receptor signaling pathway with the pleiotropic PPARgamma coactivator (PGC) from Tox21 10K library (AID 1224842). Note: nearly all actives have a fitted effect of over 15% in size. The method in brief:
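PGC/ERR reporter cells (NTP line) were seeded 2,000 per well, rested 6 h at 37 C/5% CO2, then pin-dosed with compounds in DMSO for 18 h at 37 C; luciferase read by One-Glo luminescence after 30 min at room temperature.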

The nature of test [18]: qHTS assay to identify small molecule antagonists of the estrogen related receptor (ERR) signaling pathway from Tox21 library (AID 1224848). Note: nearly all actives have a fitted effect of over 50% in size. The method in brief: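 First, 2,000 ERR cells per well were plated and held 6 h at 37 C/5% CO2. Next, compounds in DMSO were pinned in and left 18 h at 37 C. Finally, ONE-Glo was added and luminescence read after 30 min at room temperature.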

A short description of test [19]: qHTS assay to identify small molecule agonists of the estrogen related receptor (ERR) signaling pathway from Tox21 library (AID 1224849; calls by dose curve; note: nearly all actives have a fitted effect of over 15% in size). The following applies: ERR reporter cell line, ONE-Glo luciferase, 18 h; at 92.4 µM (top of the series). The method in brief: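 Luminescence readout (ONE-Glo, 30 min RT) after 18 h compound exposure at 37 C of NTP-supplied ERR reporter cells; cells were plated 6 h before compound addition by pin tool.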

“And” between values parts separate entries of the source, which are not always exact repeats. Equal entries are not always repeated. Inconclusive results are not listed. Some structures have more than one record in an assay (separate samples or runs), and their calls can disagree. The source made the active and inactive calls. Unless noted, calls come from the whole dose curve; as a rule, active = well fitted curve in the direction sought with a large enough effect in the repeat runs; inconclusive = weak or mixed curves; inactive = no such curve, though single readings can be large; an effect the other way counts as inactive or inconclusive.
% is set by controls: 0 for no effect and ±100 for the full control effect.

Nuclear receptor subfamily 1 group I member 3 (Homo sapiens), sequence (Q14994 whole entry, looked up): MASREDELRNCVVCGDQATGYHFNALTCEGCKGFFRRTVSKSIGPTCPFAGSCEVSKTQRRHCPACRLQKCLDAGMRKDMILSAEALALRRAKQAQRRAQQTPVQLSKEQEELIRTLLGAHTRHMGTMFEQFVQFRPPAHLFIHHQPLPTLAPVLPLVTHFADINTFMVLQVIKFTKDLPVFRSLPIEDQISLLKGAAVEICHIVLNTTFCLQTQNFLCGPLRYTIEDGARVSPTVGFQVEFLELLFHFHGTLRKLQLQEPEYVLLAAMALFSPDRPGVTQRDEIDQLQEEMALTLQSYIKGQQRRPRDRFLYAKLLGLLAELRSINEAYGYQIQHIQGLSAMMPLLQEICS
Thyrotropin receptor (Homo sapiens), sequence (P16473 whole entry, looked up): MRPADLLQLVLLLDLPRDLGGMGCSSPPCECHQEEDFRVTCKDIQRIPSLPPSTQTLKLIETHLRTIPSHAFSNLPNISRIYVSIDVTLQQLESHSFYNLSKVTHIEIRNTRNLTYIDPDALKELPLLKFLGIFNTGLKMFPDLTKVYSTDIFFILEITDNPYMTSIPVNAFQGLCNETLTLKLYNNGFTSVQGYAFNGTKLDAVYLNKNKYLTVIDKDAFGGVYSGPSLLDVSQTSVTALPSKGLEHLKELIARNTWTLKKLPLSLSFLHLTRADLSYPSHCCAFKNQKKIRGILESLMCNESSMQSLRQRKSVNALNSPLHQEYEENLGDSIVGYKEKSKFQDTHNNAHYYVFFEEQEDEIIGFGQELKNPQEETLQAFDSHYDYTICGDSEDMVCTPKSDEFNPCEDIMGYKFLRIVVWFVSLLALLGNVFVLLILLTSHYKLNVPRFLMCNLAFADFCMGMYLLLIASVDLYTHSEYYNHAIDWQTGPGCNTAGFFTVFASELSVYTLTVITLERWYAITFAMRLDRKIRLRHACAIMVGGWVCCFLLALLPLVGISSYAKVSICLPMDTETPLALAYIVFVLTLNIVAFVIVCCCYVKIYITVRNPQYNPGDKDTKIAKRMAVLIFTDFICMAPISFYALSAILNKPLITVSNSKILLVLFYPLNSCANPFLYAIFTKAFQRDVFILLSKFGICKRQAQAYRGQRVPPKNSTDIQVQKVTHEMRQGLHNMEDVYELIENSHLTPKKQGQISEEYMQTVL

Consider `CCCN(CCC)N=O`, for which the Potency result in test [1], in test [2], in test [3], in test [4], in test [5] and in [6] was “inactive” each time. Further, the Potency result in test [8], in [10], in test [11] and in [13] was “inactive” each time. In addition, the outcome in test [7], in test [9], in test [12], in [14] and in test [15] was inactive.
Turning to `c1cc2c3c(cccc3c1)CC2`, the Potency result in test [1], in test [2], in test [3], in test [4], in [5] and in test [6] was “inactive” in each case. The Potency result in test [8], in test [10] and in test [11] was “inactive” throughout. Moreover, the outcome in [7], in test [9], in [12], in test [14] and in test [15] was inactive. Besides, the Potency result in [13] is “inactive and 43.6 µM (active)”.
For the molecule `CC(C)OC(=O)Nc1ccccc1`, the Potency result in test [1], in test [16], in [4], in test [5], in test [6] and in [18] was “inactive” throughout. For the same molecule, the Potency result in test [10], in test [11] and in [13] was “inactive” each time. In addition, the call in test [17], in test [7], in [9], in [12], in [14] and in test [15] was inactive. In addition, the activity change, positive = activation in test [19] is 8.94% (inactive) and -18.7% (inactive).
With `Cc1cccc([N+](=O)[O-])c1`, the Potency result in [3], in test [16], in [4], in test [5], in [18] and in test [10] was “inactive” throughout. Besides, the Potency entry in test [11] and in test [13] was “inactive” each time. In addition, the molecule was called inactive in test [7], in [9], in test [12], in [14] and in test [15]. Also, the activity change, positive = activation in [19] is 5.45% (inactive) and 0.517% (inactive).
For `O=c1n(Cl)c(=O)n(Cl)c(=O)n1Cl`, the Potency entry in [1], in test [2], in test [3], in test [4], in [5] and in test [6] was “inactive” throughout. Moreover, the Potency result in [8], in test [10], in [11] and in [13] was “inactive” each time. In addition, the molecule was called inactive in test [7], in [9], in test [12], in test [14] and in [15].
In the case of `Cc1ccc(N)cc1N`, the Potency result in test [1], in test [3], in test [16], in [5], in test [18] and in test [11] was “inactive” throughout. The Potency result in test [13] was “inactive”. Besides, in test [2], the Potency is 53 µM (active). The call in test [17], in test [7], in [9], in test [12], in [14] and in test [15] was inactive. Besides, the activity change, positive = activation in [19] is 49% (active).
Take `CCCCCCCCCl`: the Potency entry in [3], in [5], in [6], in [8], in test [10] and in [11] was “inactive” each time. Moreover, in [13], the Potency result is “inactive”. The call in [7], in test [9], in [14] and in test [15] was inactive.
Turning to `Nc1ccc(Cc2ccc(N)cc2)cc1`, the Potency result in [1], in test [4], in test [5], in test [6], in test [10] and in test [11] was “inactive” in each case. In addition, the Potency entry in test [13] was “inactive”. Moreover, the call in [7], in test [9], in test [14] and in test [15] was inactive.
Consider `[O-][Cl+2]([O-])O`, for which the Potency result in test [1], in test [2], in test [3], in test [4], in test [5] and in [6] was “inactive” each time. Besides, the Potency entry in test [10], in [11] and in [13] was “inactive” each time. Besides, the call in test [7], in test [9], in test [14] and in [15] was inactive.
